PKA-R1A activ = activates the PKA-R1A holoenzyme complex; PKA-R1A dissociation, Cy5-IP20 fluorescence polarization; scaled: DMSO 0%, 113 µM cGMP 100%; activation, % at 11.4 µM; 340,000 compounds, 0.083% hits; P00514+P68181; AID 504707;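 active = percent activation above the mean of all tested compounds plus 3 SD, cut at about 19% in these data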;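 note: higher means more PKAc released from R1A so a rise in polarization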
PAFAH2 inh = inhibitors of human PAFAH2. recombinant PAFAH2, FP-rhodamine activity probe, fluorescence polarization. inhibition, % at 3.39 µM. 340,000 compounds, 0.99% hits. AID 492956;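 active = inhibition above the mean over all tested compounds plus 3 SD, cut at about 30% in these data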;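 note: inhibitors block probe labeling of enzyme so polarization drops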
PAFAH1B3 FP inh = inhibitors of human PAFAH1B3 | 340,000 compounds, 0.28% hits | AID 492972 | inhibition, % at 3.39 µM | Q15102 | recombinant PAFAH1B3, FP-rhodamine probe, fluorescence polarization;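 active = inhibition above the screen-wide average of all tested compounds plus 3 SD, cut at about 25% in these data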
pPAFAH inh = inhibitors of human plasma PAF acetylhydrolase (pPAFAH); Q13093; recombinant pPAFAH, FP-rhodamine probe fluorescence polarization; inhibition, % at 3.39 µM; 330,000 compounds, 1.5% hits; AID 463082;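 active = inhibition above the mean inhibition across the screen plus 3 SD, cut at about 25% in these data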;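 note: inhibitors block binding of the rhodamine activity-based probe so polarization drops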
PKA-R2B act = activators of human PKA-R2B complex; P22694+P31323; PKA-R2B holoenzyme dissociation, Cy5-IP20 fluorescence polarization; R2B truncated from residue 108, S112A mutant; 0% DMSO only, 100% 113 µM cGMP; activation, % at 11.4 µM; 340,000 compounds, 0.079% hits; AID 504700;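 active = activation above a cutoff set at the mean over all compounds plus 3 SD, cut at about 18% in these data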;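 note: higher means more holoenzyme dissociation and a rise in polarization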
Target sequence (P31323 whole entry, looked up, other chains not shown, the tested form may be a part): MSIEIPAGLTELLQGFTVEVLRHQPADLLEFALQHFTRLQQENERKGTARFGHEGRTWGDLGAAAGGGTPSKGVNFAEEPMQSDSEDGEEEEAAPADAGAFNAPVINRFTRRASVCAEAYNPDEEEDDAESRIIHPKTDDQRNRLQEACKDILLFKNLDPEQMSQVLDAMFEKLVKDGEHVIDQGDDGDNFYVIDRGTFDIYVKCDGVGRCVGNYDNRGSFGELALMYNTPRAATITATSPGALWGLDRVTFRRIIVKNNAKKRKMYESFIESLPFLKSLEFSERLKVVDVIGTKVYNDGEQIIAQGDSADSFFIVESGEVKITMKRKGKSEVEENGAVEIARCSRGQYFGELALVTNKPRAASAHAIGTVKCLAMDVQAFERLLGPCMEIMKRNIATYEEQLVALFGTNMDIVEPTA
PAFAH1B2 FP inh = PAFAH1B2 (human) inhibition; P68402; recombinant PAFAH1B2, FP-rhodamine activity probe, fluorescence polarization; inhibition, % at 3.39 µM; 340,000 compounds, 1.2% hits; AID 492953;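 active = inhibition above the mean of all tested compounds plus 3 SD, cut at about 24% in these data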
A number is an active result; n = inactive; x = no result shown. Compounds with a hit are over-represented: about 2.6% of the library has one in this group of screens.

SMILES	PKA-R1A activ	PAFAH2 inh	PAFAH1B3 FP inh	pPAFAH inh	PKA-R2B act	PAFAH1B2 FP inh
COc1ccc2ncccc2c1Cc1c(OC)ccc2ncccc12	n	n	n	x	n	n
Cc1ccc(NC(=S)NNC(=O)c2cccc([N+](=O)[O-])c2)cc1Cl	n	n	n	n	n	25
Oc1ccc(C=Nc2ccc(N3CCOCC3)cc2)c(O)c1	n	n	n	26	n	n
Cc1cc(N2CCCC2=O)cc(C)c1S(=O)(=O)NCCOc1ccc(C(C)(C)C)cc1	n	n	n	n	n	40
Oc1c(Cl)cc(Cl)cc1CNc1nc2ccccc2[nH]1	n	n	n	n	n	n
C[C@@H]1COC(=O)[C@H](Cc2ccc(F)cc2)CC/C=C/C[C@@H](CC(=O)N[C@H](CO)Cc2ccccc2)C(=O)N1	n	n	n	n	n	n
Cc1ccccc1N=Cc1cccc(O)c1O	n	n	n	32	n	n
O=C1CCCN1c1ccc(S(=O)(=O)NCCOc2ccccc2)cc1	n	n	n	n	n	n
O=C(NNS(=O)(=O)c1ccc(Br)cc1)C1CCCCC1	n	n	n	n	n	28
O=C(NCc1cccs1)c1cccc(Nc2nc3ccc(Br)cc3[nH]2)c1	n	n	32	n	n	27
COCCN(CC1CCCN(C2Cc3ccccc3C2)C1)C(=O)c1ccc(C(C)=O)cc1 (stereo not drawn)	n	n	n	n	n	n
CCn1c(=O)c2sccc2n2c(CCCC(=O)NCc3cccnc3)nnc12	n	n	n	n	n	n
Cc1cc2nc(SCC(=O)N(C)C)c3c(c2cc1C)CCCC3	n	n	n	31	n	n
Cc1ccc2c(c1)C1C=CCC1C(C(=O)O)N2 (stereo not drawn)	x	x	x	60.9	x	x
CCCCCCCC/C=C\CCCCCCCC(=O)NCCO	n	n	n	n	n	n
CNC(=S)Nc1ccc(N2CCCC2)c(S(=O)(=O)Nc2ccc(OC)cc2)c1	n	n	n	n	n	n
COC(=O)C1=C(C)NC(C)=C(C(=O)OC)C1C(=O)OCC(=O)N1CCCCC1C (stereo not drawn)	n	n	n	x	n	n
NC(=O)c1ccc(NC(=O)COC(=O)CCSc2ccccc2)cc1	n	n	n	n	n	n
O=C(CCCOc1ccccc1)N1CCN(c2ccccc2)CC1	n	n	n	n	n	n
O=C(Cc1ccc(Cl)cc1)Nc1ccc(S(=O)(=O)Nc2cnc3ccccc3n2)cc1	n	n	n	31	n	n
Oc1ccc(-c2nc3ccc4ccccc4c3c3c2CCC3)cc1O	n	n	n	33	n	n
O=C(O)c1cc(O)c2c(c1)[C@@H]([C@H]1c3cc(C(=O)O)cc(O)c3C(=O)c3c(O[C@@H]4O[C@H](CO)[C@@H](O)[C@H](O)[C@H]4O)cccc31)c1cccc(O[C@@H]3O[C@H](CO)[C@@H](O)[C@H](O)[C@H]3O)c1C2=O	x	x	x	95	x	x
O=C(CSc1ccc(Cl)cc1)NCc1ccncc1	n	n	n	n	n	29
O=c1cc(-c2ccc(O)cc2)oc2c1ccc1ccccc12	n	n	n	n	n	n
O=C(CN1CCN(c2ccc(O)cc2)CC1)Nc1ccc(SC(F)F)cc1	n	n	n	32.6	n	n
SMILES	PKA-R1A activ	PAFAH2 inh	PAFAH1B3 FP inh	pPAFAH inh	PKA-R2B act	PAFAH1B2 FP inh
Cc1nn(CCc2nn[nH]n2)c2nc(-c3ccc(C4CCCCC4)cc3)cc(C(F)(F)F)c12	n	n	n	27	n	n
COC(=O)c1c(NC(=O)COC(=O)CCNS(=O)(=O)c2ccccc2)sc(C)c1C	n	n	n	26	n	n
COc1ccc(N2CCN(c3ncnc4scc(-c5ccccc5)c34)CC2)cc1	n	n	n	32.0	n	n
CN(Cc1ccc(F)cc1)C(=O)c1cccc(NS(=O)(=O)c2ccccc2)c1	n	n	n	25.3	n	n
COc1ccc(NC(=O)Cn2nnc(C(=O)NCc3ccc4c(c3)OCO4)c2N)c(OC)c1	n	n	n	n	n	n
O=C1C2CCCCN2C(=O)N1CCN1CCN(c2ccc([N+](=O)[O-])cc2)CC1 (stereo not drawn)	n	n	n	n	n	n
O=C(C[C@@H]1C/C=C\C[C@@H](Cc2ccc(F)cc2)C(=O)OCCNC1=O)N[C@H](CO)Cc1ccccc1	n	n	n	n	n	27.1
CCc1nnc(NC(=O)C2CCCN2C(=O)Nc2ccc(Cl)cc2)s1 (stereo not drawn)	n	n	n	n	n	n
CCCCN(C(=O)C1CC(=O)N(CCc2ccc(OC)c(OC)c2)C1)c1c(N)n(CC(C)C)c(=O)[nH]c1=O (stereo not drawn)	n	n	n	x	n	n
Cc1c(O)nc2sc3ccccc3n2c1=O	x	x	x	n	x	x
C=CCn1c(SCc2ccc(Cl)cc2)nc2c1c(=O)[nH]c(=O)n2C	n	n	n	n	n	25
CS(=O)(=O)c1ccc(-c2sc3ccccc3c2C(=O)NCCCN2CCOCC2)cc1	n	n	n	n	n	n
CC(C)(C)c1ccc(-n2ncc3c2CCCC3NC(=O)CCN2CCCCC2=O)cc1 (stereo not drawn)	n	n	n	64	n	n
CCN(CC(=O)NCc1cccs1)C(=O)CCCOc1ccccc1	n	n	n	n	n	n
CC(=O)N1CCN(c2ccc(NCc3ccccc3)cc2)CC1	n	n	n	32	n	n
Cc1cccc(C)c1NC(=O)CN(C)C(=O)c1cccc(NS(=O)(=O)c2ccccc2)c1	n	n	n	29.9	n	n
O=C(CSc1nnc(Cc2cccs2)n1-c1ccc(Cl)cc1)NCc1ccc2c(c1)OCO2	n	n	n	25	n	n
CCn1c(=O)c(C(=O)CN(C)CC(=O)Nc2cccc(F)c2)c(N)n(Cc2ccccc2)c1=O	n	n	n	n	n	n
COc1ccccc1NC(=O)c1cc2c(CO)cnc(C)c2oc1=Nc1cc(OC)c(OC)c(OC)c1	n	n	n	n	n	n
O=C(O/N=C/c1ccc(Br)cc1)c1ccc(F)cc1	n	67	n	n	n	45
Cc1noc(C)c1-c1nc(CS(=O)(=O)c2ccc(Cl)cc2)no1	n	n	n	n	n	30
O=S1(=O)Nc2c(ccc3cccnc23)-c2ccccc21	n	n	n	26.6	n	n
CSc1nc(N(CCO)CCO)c2sc3nc(-c4ccco4)c4c(c3c2n1)CCC4	n	31	n	x	n	n
O=C(CN(Cc1ccc(F)cc1)C(=O)CNS(=O)(=O)c1ccccc1)NCC1CCCO1 (stereo not drawn)	n	n	n	n	n	n
Cc1cccc(N2CCN(C(=O)c3ccc4nccnc4c3)CC2C)c1 (stereo not drawn)	n	n	n	n	n	n
N#CCCN1CCN(Cc2cc(-c3ccccc3)ccc2O)CC1	n	n	n	n	n	n
Cc1ccc2nc3sc(C(=O)N4CCOCC4)c(N)c3cc2c1	n	n	n	n	n	n
O=C(/C=C/c1ccc(S(=O)(=O)NCc2ccco2)cc1)NCc1cccc(Cl)c1	n	n	n	29	n	n
CCOc1ccccc1N1CCN(C(=O)c2c(-c3c(F)cccc3Cl)noc2C)CC1	n	n	n	n	n	n
CCCS(=O)(=O)c1c(S(=O)(=O)CCC)c2c(C)cccn2c1C(N)=O	n	n	n	n	n	n

High-throughput results: PubChem, The Scripps Research Institute Molecular Screening Center
